Assay results from the supplement of paper PMC8728848.
About 410 targets per protein were measured; listed, in parts, are those with the strongest signals and a random draw of the rest.

Assays:
Assay in all cases: glycan array binding signal (z-score within array); higher = stronger binding
Details in all cases: glycan notation: IUPAC condensed, linker removed
Fuc(a1-2)Gal(b1-3)GalNAc = target: Fuc(a1-2)Gal(b1-3)GalNAc
Summary of the method: (§1)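 Negative Z-scores can be read as non-binding. The Z-score is calculated within each array and then averaged across arrays of one protein sequence at different concentrations or buffers and across linkers. Arrays, 3228 in all, were curated from the Consortium for Functional Glycomics database and kept only where the protein sequence was available.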

[1] = target: Fuc(a1-2)Gal(b1-3)GlcNAc(b1-2)Man(a1-3)[Fuc(a1-2)Gal(b1-3)GlcNAc(b1-2)Man(a1-6)]Man(b1-4)GlcNAc(b1-4)GlcNAc
Summary of the method: as §1

[2] = target: Fuc(a1-2)Gal(b1-3)[Fuc(a1-4)]GlcNAc(b1-3)[Gal(b1-4)GlcNAc(b1-6)]Gal(b1-4)Glc
Summary of the method: as §1

[3] = target: Fuc(a1-2)Gal(b1-4)GlcNAc(b1-2)Man(a1-3)[Fuc(a1-2)Gal(b1-4)GlcNAc(b1-2)Man(a1-6)]Man(b1-4)GlcNAc(b1-4)[Fuc(a1-6)]GlcNAc
Summary of the method: as §1

[4] = target: Fuc(a1-2)Gal(b1-4)GlcNAc(b1-3)Gal(b1-4)GlcNAc(b1-2)Man(a1-3)[Fuc(a1-2)Gal(b1-4)GlcNAc(b1-3)Gal(b1-4)GlcNAc(b1-2)Man(a1-6)]Man(b1-4)GlcNAc(b1-4)GlcNAc
Summary of the method: as §1

[5] = target: Fuc(a1-2)Gal(b1-4)[Fuc(a1-3)]GlcNAc(b1-3)Gal(b1-4)[Fuc(a1-3)]GlcNAc
Summary of the method: as §1

[6] = target: Fuc(a1-2)[Gal(a1-3)]Gal(b1-3)GlcNAc(b1-2)Man(a1-3)[Fuc(a1-2)[Gal(a1-3)]Gal(b1-3)GlcNAc(b1-2)Man(a1-6)]Man(b1-4)GlcNAc(b1-4)[Fuc(a1-6)]GlcNAc
Summary of the method: as §1

[7] = target: Fuc(a1-2)[Gal(a1-3)]Gal(b1-4)GlcNAc(b1-2)Man(a1-3)[Fuc(a1-2)[Gal(a1-3)]Gal(b1-4)GlcNAc(b1-2)Man(a1-6)]Man(b1-4)GlcNAc(b1-4)GlcNAc
Summary of the method: as §1

[8] = target: Fuc(a1-2)[GalNAc(a1-3)]Gal(b1-3)GlcNAc(b1-3)GalNAc
Summary of the method: as §1

[9] = target: Fuc(a1-2)[GalNAc(a1-3)]Gal(b1-4)GlcNAc(b1-2)Man(a1-3)[Fuc(a1-2)[GalNAc(a1-3)]Gal(b1-4)GlcNAc(b1-2)Man(a1-6)]Man(b1-4)GlcNAc(b1-4)[Fuc(a1-6)]GlcNAc
Summary of the method: as §1

[10] = target: Fuc(a1-2)[GalNAc(a1-4)]Gal(b1-4)GlcNAc
Summary of the method: as §1

Fuc(a1-3)GlcNAc = target: Fuc(a1-3)GlcNAc
Summary of the method: as §1

Gal(a1-2)Gal = target: Gal(a1-2)Gal
Summary of the method: as §1

Gal(a1-3)Gal(b1-3)GlcNAc = target: Gal(a1-3)Gal(b1-3)GlcNAc
Summary of the method: as §1

[11] = target: Gal(a1-3)Gal(b1-3)GlcNAc(b1-2)Man
Summary of the method: as §1

[12] = target: Gal(a1-3)Gal(b1-3)GlcNAc(b1-6)GalNAc
Summary of the method: as §1

Gal(a1-3)Gal(b1-4)Glc = target: Gal(a1-3)Gal(b1-4)Glc
Summary of the method: as §1

[13] = target: Gal(a1-3)Gal(b1-4)GlcNAc(b1-6)GalNAc
Summary of the method: as §1

Gal(a1-3)GalNAc = target: Gal(a1-3)GalNAc
Summary of the method: as §1

[14] = target: Gal(b1-3)GalNAc(a1-3)[Fuc(a1-2)]Gal(b1-4)Glc
Summary of the method: as §1

[15] = target: Gal(b1-3)GlcNAc(b1-3)Gal(b1-4)GlcNAc(b1-3)Gal(b1-4)GlcNAc(b1-2)[Gal(b1-3)GlcNAc(b1-3)Gal(b1-4)GlcNAc(b1-3)Gal(b1-4)GlcNAc(b1-6)]Man(a1-6)[Gal(b1-3)GlcNAc(b1-3)Gal(b1-4)GlcNAc(b1-3)Gal(b1-4)GlcNAc(b1-2)Man(a1-3)]Man(b1-4)GlcNAc(b1-4)[Fuc(a1-6)]GlcNAc
Summary of the method: as §1

[16] = target: Gal(b1-4)GalNAc(a1-3)[Fuc(a1-2)]Gal(b1-4)GlcNAc
Summary of the method: as §1

[17] = target: Gal(b1-4)GlcNAc(b1-2)Man(a1-6)[Man(a1-3)]Man(b1-4)GlcNAc(b1-4)GlcNAc
Summary of the method: as §1

[18] = target: Gal(b1-4)GlcNAc(b1-3)Gal(b1-4)GlcNAc(b1-3)Gal(b1-4)GlcNAc(b1-2)Man(a1-3)[Gal(b1-4)GlcNAc(b1-3)Gal(b1-4)GlcNAc(b1-3)Gal(b1-4)GlcNAc(b1-2)Man(a1-6)]Man(b1-4)GlcNAc(b1-4)GlcNAc
Summary of the method: as §1

[19] = target: Gal(b1-4)GlcNAc(b1-3)Gal(b1-4)GlcNAc(b1-3)Gal(b1-4)GlcNAc(b1-3)Gal(b1-4)GlcNAc(b1-2)Man(a1-3)[Gal(b1-4)GlcNAc(b1-3)Gal(b1-4)GlcNAc(b1-3)Gal(b1-4)GlcNAc(b1-3)Gal(b1-4)GlcNAc(b1-2)Man(a1-6)]Man(b1-4)GlcNAc(b1-4)[Fuc(a1-6)]GlcNAc
Summary of the method: as §1

[20] = target: Gal(b1-4)GlcNAc(b1-3)Gal(b1-4)GlcNAc(b1-3)Gal(b1-4)GlcNAc(b1-3)Gal(b1-4)GlcNAc(b1-3)Gal(b1-4)GlcNAc(b1-3)Gal(b1-4)GlcNAc(b1-2)Man(a1-3)[Gal(b1-4)GlcNAc(b1-3)Gal(b1-4)GlcNAc(b1-3)Gal(b1-4)GlcNAc(b1-3)Gal(b1-4)GlcNAc(b1-3)Gal(b1-4)GlcNAc(b1-3)Gal(b1-4)GlcNAc(b1-2)Man(a1-6)]Man(b1-4)GlcNAc(b1-4)GlcNAc
Summary of the method: as §1

[21] = target: Gal(b1-4)GlcNAc(b1-3)Gal(b1-4)GlcNAc(b1-3)GalNAc
Summary of the method: as §1

[22] = target: Gal(b1-4)GlcNAc(b1-3)GalNAc
Summary of the method: as §1

[23] = target: Gal(b1-4)GlcNAc(b1-6)[Gal(b1-4)GlcNAc(b1-3)]GalNAc
Summary of the method: as §1

B1: CPA (Cicer arietinum) (protein)
chain: MAFSYLNLVLVTLTTLFFLQTTKVKSQKSVSFHITNFTISRPSITLQGTAEFLPNVLLLNDIEHPVFVVGRALYSKPITLWNNKTGKVASFVTSFTFDVQDLKKTVPGHGLVFFLAPSGSEIPFSSDGGNLGVVDGKNAFNRFVGVEFDNFVNSWDPKYSHVGINVNSLISTKTVKWNRVSGELVKVSIVYDSVSTTLTVIVTYKNGQISILSQLVDLKAVLPDTVNIGFSASTTLVSPRQLHNIHSWSFTSTFET
glycan array binding signal (z-score) (Fuc(a1-2)Gal(b1-3)GalNAc): -0.424
glycan array binding signal (z-score) [1]: 3.79
glycan array binding signal (z-score) [2]: -0.072
glycan array binding signal (z-score) [3]: 0.297
glycan array binding signal (z-score) [4]: 0.012
glycan array binding signal (z-score) [5]: -0.681
glycan array binding signal (z-score) [6]: -0.184
glycan array binding signal (z-score) [7]: 0.562
glycan array binding signal (z-score) [8]: 3.66
glycan array binding signal (z-score) [9]: 0.023
glycan array binding signal (z-score) [10]: 1.3
glycan array binding signal (z-score) (Fuc(a1-3)GlcNAc): -0.573
glycan array binding signal (z-score) (Gal(a1-2)Gal): -0.045
glycan array binding signal (z-score) (Gal(a1-3)Gal(b1-3)GlcNAc): 0.134
glycan array binding signal (z-score) [11]: -0.562
glycan array binding signal (z-score) [12]: -0.42
glycan array binding signal (z-score) (Gal(a1-3)Gal(b1-4)Glc): 0.092
glycan array binding signal (z-score) [13]: -0.23
glycan array binding signal (z-score) (Gal(a1-3)GalNAc): -0.121
glycan array binding signal (z-score) [14]: -0.568
glycan array binding signal (z-score) [15]: 3.59
glycan array binding signal (z-score) [16]: -0.399
glycan array binding signal (z-score) [17]: -0.041
glycan array binding signal (z-score) [18]: 4.32
glycan array binding signal (z-score) [19]: 0.005
glycan array binding signal (z-score) [20]: 3.7
glycan array binding signal (z-score) [21]: 3.36
glycan array binding signal (z-score) [22]: -0.24
glycan array binding signal (z-score) [23]: 3.6
